Test results taken from PubChem BioAssay (NCATS).
“And” between values parts separate entries of the source, which are not always exact repeats. Equal values may be shown once. Records with an inconclusive call do not appear. The source made the active and inactive calls. Unless noted, calls come from the whole dose curve; as a rule, active = well fitted curve in the direction sought with a large enough effect; inconclusive = small, poorly fitted or top-dose-only effect, or another doubt; inactive = no such curve, though single readings can be large; an effect the other way counts as inactive or inconclusive.

Key:
[1] = molecular target: Retinoic acid receptor RXR-alpha (Homo sapiens) (UniProt P19793); experiment: qHTS assay for small molecule agonists of retinoid X receptor alpha signaling (AID 588544; calls by dose curve;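 note: 0% = DMSO basal wells and 100% = reference agonist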)
Chain of Retinoic acid receptor RXR-alpha (Homo sapiens) (P19793 whole entry, looked up): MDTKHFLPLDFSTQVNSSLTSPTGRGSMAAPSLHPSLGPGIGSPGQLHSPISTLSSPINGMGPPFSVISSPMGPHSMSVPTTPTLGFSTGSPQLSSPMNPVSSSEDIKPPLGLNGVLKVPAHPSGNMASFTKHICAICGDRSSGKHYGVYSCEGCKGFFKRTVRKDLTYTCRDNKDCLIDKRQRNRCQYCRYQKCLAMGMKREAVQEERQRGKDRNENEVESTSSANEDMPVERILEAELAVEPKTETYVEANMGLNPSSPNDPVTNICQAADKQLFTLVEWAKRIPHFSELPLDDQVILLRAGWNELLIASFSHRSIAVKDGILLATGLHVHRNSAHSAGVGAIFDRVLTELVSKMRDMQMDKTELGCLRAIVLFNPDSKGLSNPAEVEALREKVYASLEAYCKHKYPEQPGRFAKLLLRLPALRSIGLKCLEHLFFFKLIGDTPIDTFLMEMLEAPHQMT

[2] = molecular target: Thyroid hormone receptor beta (Homo sapiens) (UniProt P10828); experiment: qHTS assay for small molecule agonists of thyroid hormone receptor beta signaling (AID 588545; calls by dose curve;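 note: 0% = DMSO only and 100% = 10 nM T3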)
Chain of Thyroid hormone receptor beta (Homo sapiens) (P10828 whole entry, looked up): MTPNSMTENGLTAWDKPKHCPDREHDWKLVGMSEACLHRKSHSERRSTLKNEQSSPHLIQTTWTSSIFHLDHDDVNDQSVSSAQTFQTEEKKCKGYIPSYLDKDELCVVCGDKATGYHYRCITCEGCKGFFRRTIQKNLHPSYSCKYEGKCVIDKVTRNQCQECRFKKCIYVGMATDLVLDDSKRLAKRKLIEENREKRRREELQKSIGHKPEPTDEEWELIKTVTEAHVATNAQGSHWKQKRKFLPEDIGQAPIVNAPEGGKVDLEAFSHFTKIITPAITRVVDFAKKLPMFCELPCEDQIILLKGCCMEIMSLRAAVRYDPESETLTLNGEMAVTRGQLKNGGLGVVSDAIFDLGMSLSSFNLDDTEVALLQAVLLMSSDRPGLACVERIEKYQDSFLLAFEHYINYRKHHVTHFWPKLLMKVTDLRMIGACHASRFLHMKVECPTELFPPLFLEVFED
In short: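 TR-UAS-bla GripTite HEK 293 cells (2500/well, medium with 2% charcoal/dextran FBS) were treated in agonist mode for 18 h at 37 C, titrated. Beta-lactamase was read by CCF4 ratio after 2 h; normalized to 10 nM T3 (100%) and DMSO, Hill-fitted for EC50 and efficacy.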

[3] = qHTS assay for small molecule antagonists of retinoid X receptor alpha signaling (AID 588546; active = well fitted inhibition curve with a large enough effect in the signal ratio, with a control signal flat, not every such curve was filed as active; the % refers to the signal ratio;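 note: cells stimulated with 9-cis-retinoic acid as agonist; % is set by controls: 0 for no effect and ±100 for the full control effect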); settings: HEK293T RXRa-UAS-bla, beta-lactamase ratio, antagonist mode; measured here: W530 green channel, cytotoxicity proxy
In short: (§1)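 Beta-lactamase reporter inhibition, read as CCF4 fluorescence ratio (ex 405, em 460/530 nm) after 2 h at RT. HEK293T UAS-bla cells, 2500/well, were stimulated with 9-cis-RA at 500 or 100 nM final alongside test compound for 18 h at 37 C.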

[4] = molecular target: Retinoic acid receptor RXR-alpha (Homo sapiens) (UniProt P19793); experiment: as above; settings: HEK293T RXRa-UAS-bla, beta-lactamase ratio, antagonist mode
In short: as §1

[5] = molecular target: Thyroid hormone receptor beta (Homo sapiens) (UniProt P10828); experiment: qHTS assay for small molecule antagonists of thyroid hormone receptor beta signaling (AID 588547; active = well fitted inhibition curve with a large enough effect in the signal ratio, with a control signal flat, not every such curve was filed as active; the % refers to the signal ratio;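 note: cells stimulated with 0.4 nM T3 agonist during compound exposure; % is set by controls: 0 for no effect and ±100 for the full control effect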); settings: TR-UAS-bla HEK293, beta-lactamase ratio, antagonist mode, 18 h
In short: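 TR-UAS-bla GripTite HEK293 cells in 2% charcoal/dextran FBS medium were preincubated 4 h at 37 C, given compound (0.59 nM to 92 uM) plus 0.4 nM T3 (final) for 18 h, then CCF4 for 2 h at RT; Hill fit gave IC50.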

[6] = molecular target: Voltage-gated inwardly rectifying potassium channel KCNH2 (Homo sapiens) (UniProt Q12809); experiment: qHTS Assay for Small Molecule Inhibitors of the Human hERG Channel Activity (AID 588834);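 note: top concentration of the series differs between compounds; % is set by controls: 0 for no effect and ±100 for the full control effect; lower thallium flux fluorescence means stronger hERG block; nearly all actives have a fitted effect of over 50% in size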
Chain of Voltage-gated inwardly rectifying potassium channel KCNH2 (Homo sapiens) (Q12809 whole entry, looked up): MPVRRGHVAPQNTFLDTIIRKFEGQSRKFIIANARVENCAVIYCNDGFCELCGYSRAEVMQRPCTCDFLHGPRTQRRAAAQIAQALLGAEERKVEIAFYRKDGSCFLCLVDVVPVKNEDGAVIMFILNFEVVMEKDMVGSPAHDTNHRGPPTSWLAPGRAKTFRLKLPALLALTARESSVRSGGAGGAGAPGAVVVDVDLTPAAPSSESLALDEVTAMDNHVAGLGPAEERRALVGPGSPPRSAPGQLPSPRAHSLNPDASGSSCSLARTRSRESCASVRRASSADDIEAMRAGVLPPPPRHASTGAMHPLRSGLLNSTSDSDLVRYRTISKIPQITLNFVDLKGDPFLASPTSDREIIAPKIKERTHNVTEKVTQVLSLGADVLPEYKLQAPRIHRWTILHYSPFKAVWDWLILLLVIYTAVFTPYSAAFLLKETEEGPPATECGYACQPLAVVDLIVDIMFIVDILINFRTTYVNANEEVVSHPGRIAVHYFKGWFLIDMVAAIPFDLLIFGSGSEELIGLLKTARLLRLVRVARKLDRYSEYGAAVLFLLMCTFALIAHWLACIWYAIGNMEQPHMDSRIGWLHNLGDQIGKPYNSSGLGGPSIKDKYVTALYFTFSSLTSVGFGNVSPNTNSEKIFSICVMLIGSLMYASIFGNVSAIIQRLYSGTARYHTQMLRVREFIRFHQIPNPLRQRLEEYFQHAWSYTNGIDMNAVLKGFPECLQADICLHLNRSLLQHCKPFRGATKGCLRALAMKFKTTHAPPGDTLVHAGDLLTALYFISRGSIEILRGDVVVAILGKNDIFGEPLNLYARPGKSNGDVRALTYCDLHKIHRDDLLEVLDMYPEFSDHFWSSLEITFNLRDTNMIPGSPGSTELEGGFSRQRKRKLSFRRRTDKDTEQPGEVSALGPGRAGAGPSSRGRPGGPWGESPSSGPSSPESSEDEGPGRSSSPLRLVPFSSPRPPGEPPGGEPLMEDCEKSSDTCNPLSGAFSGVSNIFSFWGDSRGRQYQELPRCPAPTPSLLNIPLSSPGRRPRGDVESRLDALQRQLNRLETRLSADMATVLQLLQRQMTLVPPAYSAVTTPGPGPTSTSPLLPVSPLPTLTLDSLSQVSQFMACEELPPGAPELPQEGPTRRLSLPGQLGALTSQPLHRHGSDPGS
In short: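 U2OS cells transduced with hERG via BacMam (MOI ~100), plated 2000/well, loaded with FluxOR thallium dye, compound ~10 min, then stimulation buffer; fluorescence decrease read kinetically; AC50 from Hill fits.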

[7] = molecular target: Luciferin 4-monooxygenase (Photinus pyralis) (UniProt P08659); experiment: Biochemical firefly luciferase enzyme assay for NPC (AID 624030);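 note: purified P. pyralis luciferase at 10 nM with luciferin and ATP substrate; 0% = DMSO and -100% = full luciferase inhibition by PTC124 control; nearly all actives have a fitted effect of over 70% in size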
Chain of Luciferin 4-monooxygenase (Photinus pyralis) (P08659 whole entry, looked up): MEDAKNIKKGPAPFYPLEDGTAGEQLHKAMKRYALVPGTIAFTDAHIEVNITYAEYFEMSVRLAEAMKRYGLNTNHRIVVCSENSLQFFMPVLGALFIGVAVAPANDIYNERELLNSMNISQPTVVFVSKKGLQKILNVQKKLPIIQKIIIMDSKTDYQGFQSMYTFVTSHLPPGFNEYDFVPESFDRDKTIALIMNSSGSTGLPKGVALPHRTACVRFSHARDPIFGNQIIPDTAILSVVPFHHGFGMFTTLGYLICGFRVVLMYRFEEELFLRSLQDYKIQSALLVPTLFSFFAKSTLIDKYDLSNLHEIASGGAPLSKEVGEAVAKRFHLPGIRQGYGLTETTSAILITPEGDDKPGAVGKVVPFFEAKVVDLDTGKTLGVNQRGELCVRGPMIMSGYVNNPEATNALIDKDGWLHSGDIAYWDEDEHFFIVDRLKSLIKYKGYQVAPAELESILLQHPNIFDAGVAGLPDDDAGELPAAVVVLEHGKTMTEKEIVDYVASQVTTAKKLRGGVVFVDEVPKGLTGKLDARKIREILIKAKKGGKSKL
In short: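 Counter-screen for direct inhibition of the luciferase enzyme by approved-drug library compounds, run at 10 nM enzyme in 50 mM Tris acetate (final). Luminescence was read within 5 min of enzyme-buffer addition and normalized to PTC124 versus DMSO (0%).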

[8] = qHTS assay for small molecule agonists of the antioxidant response element (ARE) signaling pathway (AID 651741; active = well fitted activation curve with a large enough effect in the signal ratio; the % refers to the signal ratio; note: % of control where 0% means no effect)
In short: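 ARE-bla HepG2 cells (beta-lactamase reporter under ARE control) were plated at 2,000 cells/well, preincubated 5 h at 37 C/5% CO2, then treated with DMSO-dissolved compounds for 16 h at 37 C; LiveBLAzer B/G FRET substrate added, fluorescence read after 2 h at room temperature.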

[9] = qHTS assay for small molecule activators of the p53 signaling pathway (AID 651743; active = well fitted activation curve with a large enough effect in the signal ratio, not every such curve was filed as active; the % refers to the signal ratio; note: % of control where 0% means no effect); settings: HCT-116 p53RE-bla, beta-lactamase FRET ratio, 16 h; activation: stronger effect = higher value
In short: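 p53RE-bla HCT-116 cells with a stably integrated beta-lactamase reporter under p53 response elements were plated, rested 5 hours at 37 C/5% CO2, then exposed to compounds in DMSO for 16 hours at 37 C. LiveBLAzer B/G FRET substrate was read after 2 hours at room temperature.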

[10] = qHTS assay for small molecule activators of the nuclear factor-kappa B (NF-kB) signaling pathway (AID 651749; active = well fitted activation curve with a large enough effect in the signal ratio; the % refers to the signal ratio; note: % of control where 0% means no effect); settings: NF-kB-bla ME-180 cells, beta-lactamase FRET ratio, 16 h; activation: stronger effect = higher value
In short: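 ME-180 cells stably carrying a beta-lactamase reporter under an NF-kB response element were exposed to compound or DMSO vehicle for 16 hr at 37C, 5% CO2. Pathway activation was read by FRET, since reporter expression disrupts FRET.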

[11] = molecular target: Peroxisome proliferator-activated receptor alpha (Homo sapiens) (UniProt Q07869); experiment: qHTS assay for small molecule agonists of the peroxisome proliferator-activated receptor alpha (PPARalpha) signaling pathway (AID 651778); settings: PathHunter PPARalpha complementation, chemiluminescence, 6 h; stronger effect = higher value; note: % of control where 0% means no effect
Chain of Peroxisome proliferator-activated receptor alpha (Homo sapiens) (Q07869 whole entry, looked up): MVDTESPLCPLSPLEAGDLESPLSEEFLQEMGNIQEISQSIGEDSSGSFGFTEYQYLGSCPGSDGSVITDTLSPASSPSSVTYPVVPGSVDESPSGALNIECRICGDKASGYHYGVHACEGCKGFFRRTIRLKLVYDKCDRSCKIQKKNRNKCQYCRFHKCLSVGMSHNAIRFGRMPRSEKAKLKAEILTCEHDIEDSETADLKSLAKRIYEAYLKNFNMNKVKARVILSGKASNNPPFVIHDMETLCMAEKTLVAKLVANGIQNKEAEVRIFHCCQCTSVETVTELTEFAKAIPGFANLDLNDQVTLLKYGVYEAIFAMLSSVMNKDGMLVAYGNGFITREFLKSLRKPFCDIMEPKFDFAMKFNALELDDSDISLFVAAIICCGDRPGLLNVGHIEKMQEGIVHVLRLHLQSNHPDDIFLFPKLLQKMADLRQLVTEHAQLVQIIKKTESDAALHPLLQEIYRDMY
In short: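 Cells plated at 2,000/well and held overnight at 37 C, 5% CO2, then compound added by pin tool for 6 hr; after PathHunter detection reagent and 60 min at room temperature, chemiluminescence from enzyme complementation was read.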

[12] = molecular target: Nuclear receptor ROR-gamma (Homo sapiens) (UniProt P51449); experiment: qHTS assay for small molecule antagonists of the retinoid-related orphan receptor gamma (ROR-gamma) signaling pathway (AID 651802); note: % is set by controls: 0 for no effect and ±100 for the full control effect; nearly all actives have a fitted effect of over 60% in size
Chain of Nuclear receptor ROR-gamma (Homo sapiens) (P51449 whole entry, looked up): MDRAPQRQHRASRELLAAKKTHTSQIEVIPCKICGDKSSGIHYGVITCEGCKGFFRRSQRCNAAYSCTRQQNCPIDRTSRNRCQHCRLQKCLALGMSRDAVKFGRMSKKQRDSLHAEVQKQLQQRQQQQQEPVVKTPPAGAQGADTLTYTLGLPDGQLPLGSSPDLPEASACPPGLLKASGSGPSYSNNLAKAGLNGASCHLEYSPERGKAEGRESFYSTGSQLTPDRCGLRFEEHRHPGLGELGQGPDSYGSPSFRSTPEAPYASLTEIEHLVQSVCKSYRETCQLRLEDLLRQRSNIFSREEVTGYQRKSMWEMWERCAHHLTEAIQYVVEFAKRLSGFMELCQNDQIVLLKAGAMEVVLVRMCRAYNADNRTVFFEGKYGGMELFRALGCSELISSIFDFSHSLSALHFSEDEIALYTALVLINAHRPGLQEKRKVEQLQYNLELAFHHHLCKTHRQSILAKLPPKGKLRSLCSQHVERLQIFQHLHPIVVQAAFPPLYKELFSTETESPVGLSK
In short: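 CHO cells carrying TET-inducible ROR-gamma and an ROR response element–luciferase reporter were exposed to compound, then induced with doxycycline. After 16hr at 37C, luminescence was read; lower signal indicates antagonism.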

[13] = qHTS assay for small molecule agonists of the antioxidant response element (ARE) signaling pathway measured by Nrf2-dependant transcriptional activity (AID 720636; active = well fitted curve in the direction sought with a large enough effect in the repeat runs; an effect the other way counts as inactive or inconclusive;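 note: HepG2 cells with an ARE-driven luciferase reporter; % of control where 0% means no effect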)
In short: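 In HepG2 cells engineered with an Nrf2-responsive luciferase gene, ARE induction was quantified as luminescence after 16 hr compound treatment at 37 C.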

[14] = qHTS assay for small molecule antagonists of the retinoid-related orphan receptor gamma (ROR-gamma) signaling pathway - cell viability counter screen (AID 720652; active = well fitted curve in the direction sought with a large enough effect in the repeat runs; an effect the other way counts as inactive or inconclusive;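 note: compound exposure lasted 16 hr before ATP read; % is set by controls: 0 for no effect and ±100 for the full control effect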)
In short: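 Counter screen in CHO cells carrying TET-inducible ROR-gamma and an ROR response element-luciferase reporter; cells plated 5 hr, compound pinned, doxycycline added, then 16 hr at 37 C. Viability read as intracellular ATP by CellTiter-Glo luminescence.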

[15] = qHTS assay for small molecule agonists of the antioxidant response element (ARE) signaling pathway measured by Nrf2-dependant transcriptional activity - cell viability counter screen (AID 720653; active = well fitted curve in the direction sought with a large enough effect in the repeat runs; an effect the other way counts as inactive or inconclusive; note: % is set by controls: 0 for no effect and ±100 for the full control effect); settings: ARE-bla HepG2 viability, CellTiter-Glo ATP luminescence, 16 h; max response: stronger effect = lower value
In short: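 ARE-bla HepG2 cells (2,000/well) rested 5 hrs at 37C/5% CO2, then exposed to compounds in DMSO for 16 hrs. Viability was read in the same wells as intracellular ATP by luminescence, 30 min at room temperature after reagent addition.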

[16] = qHTS assay for cell viability of HEK293 cells (AID 743288); settings: ATP luminescence (CellTiter-Glo), 18 h; max response: stronger effect = lower value; note: % is set by controls: 0 for no effect and ±100 for the full control effect; nearly all actives have a fitted effect of over 50% in size
In short: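 Parental HEK293 cells were seeded at 2,000 cells/well, rested at least 5 h at 37 C, then exposed to compounds in DMSO for 18 h at 37 C. Viability was read as ATP-dependent luciferase luminescence after 30 min at room temperature.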

[17] = qHTS assay for cell viability of the p53RE-bla HCT-116 cell line (AID 743292); note: % is set by controls: 0 for no effect and ±100 for the full control effect; nearly all actives have a fitted effect of over 55% in size
In short: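 Intracellular ATP of p53RE-bla HCT-116 cells measured by luciferase luminescence following 16 h compound incubation at 37 C; DMSO-only wells served as vehicle controls.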

[18] = P-glycoprotein substrates identified in KB-8-5-11 adenocarcinoma cell line, qHTS therapeutic library screen (AID 1346987); note: % is set by controls: 0 for no effect and ±100 for the full control effect; nearly all actives have a fitted effect of over 65% in size
In short: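 KB-8-5-11: colchicine-selected sub-line of KB-3-1 over-expressing P-gp; assay medium lacked colchicine. 72 h drug exposure at 37 degree C, CellTiter-Glo.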

[19] = molecular target: Cytochrome P450 2D6 (Homo sapiens) (UniProt P10635); experiment: Cytochrome P450 family 2 subfamily D member 6 (CYP2D6) small molecule antagonists: luciferase biochemical (cell-free) qHTS assay (AID 1645840; active = well fitted curve in the direction sought with a large enough effect in the repeat runs; an effect the other way counts as inactive or inconclusive; note: % is set by controls: 0 for no effect and ±100 for the full control effect; nearly all actives have a fitted effect of over 55% in size)
Chain of Cytochrome P450 2D6 (Homo sapiens) (P10635 whole entry, looked up): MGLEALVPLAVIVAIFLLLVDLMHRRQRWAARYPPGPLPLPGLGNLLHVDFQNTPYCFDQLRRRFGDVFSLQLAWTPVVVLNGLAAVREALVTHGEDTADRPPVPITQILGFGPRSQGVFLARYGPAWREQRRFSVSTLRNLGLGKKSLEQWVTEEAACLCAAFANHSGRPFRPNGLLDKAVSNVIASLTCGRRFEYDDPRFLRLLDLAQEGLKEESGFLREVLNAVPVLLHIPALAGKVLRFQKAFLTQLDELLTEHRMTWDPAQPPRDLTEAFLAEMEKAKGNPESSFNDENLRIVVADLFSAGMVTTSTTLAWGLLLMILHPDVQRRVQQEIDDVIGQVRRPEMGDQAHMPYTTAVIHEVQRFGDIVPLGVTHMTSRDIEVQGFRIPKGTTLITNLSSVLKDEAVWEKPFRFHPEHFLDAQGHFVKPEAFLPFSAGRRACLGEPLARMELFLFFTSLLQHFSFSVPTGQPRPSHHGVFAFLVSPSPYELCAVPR
In short: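 P450-Glo luminescent screen: recombinant CYP2D6 enzyme–proluciferin substrate mix preincubated with compound 10 min at room temperature, then NADPH regeneration added for 1 h at room temperature. Detection reagent added for 20 min; luciferin light read as relative luminescence units.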

KB-3-1 = experiment: Cytotoxic Profiling of Annotated Libraries Using Quantitative High-Throughput Screening (AID 1296008); settings: Five cell lines viability, CellTiter-Glo ATP luminescence, 48-72 h; max response: stronger effect = lower value; note: % is set by controls: 0 for no effect and ±100 for the full control effect; nearly all actives have a fitted effect of over 60% in size
In short: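 Compounds were pin-transferred onto cells and incubated 48 or 72 hr at 37 degree Celsius, 95% humidity. CellTiter-Glo was added, plates sat 10 min at room temperature, then ATP-coupled luminescence was imaged as the viability read-out.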

astro = experiment: Drug repurposing screens with cells derived from glioblastoma tumor samples (AID 1345199); settings: viability, ATP luminescence, 48 h; series mostly up to 45.9 µM; note: % is set by controls: 0 for no effect and ±100 for the full control effect; nearly all actives have a fitted effect of over 40% in size
In short: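 Four patient lines of CD133+ GBM neurospheres were screened at several concentrations; hits were retested in those lines plus three slower-growing GBM lines, using 48-hour treatment and ATP-based viability.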

[20] = molecular target: Nuclear receptor subfamily 1 group I member 2 (Rattus norvegicus) (UniProt Q9R1A7); experiment: qHTS assay for small molecule activators of the rat pregnane X receptor (rPXR) signaling pathway (AID 651751; call rule not given here; note: 0% is about no effect); settings: rPXR reporter cells, luciferase (One-Glo), 24 h
Chain of Nuclear receptor subfamily 1 group I member 2 (Rattus norvegicus) (Q9R1A7 whole entry, looked up): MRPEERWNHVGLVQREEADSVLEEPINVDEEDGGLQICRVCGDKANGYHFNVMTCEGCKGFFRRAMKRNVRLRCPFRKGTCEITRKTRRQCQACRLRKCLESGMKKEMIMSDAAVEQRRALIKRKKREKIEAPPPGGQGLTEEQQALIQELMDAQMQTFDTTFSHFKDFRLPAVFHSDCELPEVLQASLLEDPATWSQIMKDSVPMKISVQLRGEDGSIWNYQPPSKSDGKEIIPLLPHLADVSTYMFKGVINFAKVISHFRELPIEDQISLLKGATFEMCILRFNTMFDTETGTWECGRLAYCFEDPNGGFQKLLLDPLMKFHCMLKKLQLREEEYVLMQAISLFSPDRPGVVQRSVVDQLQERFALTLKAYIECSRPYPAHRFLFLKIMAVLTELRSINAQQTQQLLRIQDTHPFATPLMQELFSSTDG

[21] = qHTS assay for small molecule activators of the human pregnane X receptor (PXR) signaling pathway (AID 720659; call rule not given here; note: 0% is about no effect)

CCOc1cc(C=O)ccc1O
0.367% and -12.6%: max response [3]
inactive: outcome [1] | Potency [2] | max response [4] 1.38% and 4.11% | activity change % (negative = inhibition) [5] 6.05% and -14.6% | Potency [6] | Potency [7] | Potency [8] | activation [9] -1.8% | activation [10] -0.0137% and -0.605% | max response [11] -3.28% and -2.59% | Potency [12] | Potency [13] | outcome [14] | max response [15] -16.9% and 0.643% | max response [16] -8.41% and -7.59% | outcome [17] | Potency [18] | Potency [19] | max response (KB-3-1) -13% | Potency (astro) | max response [20] -3.58% and -0.453% | outcome [21]
